In PubChem BioAssay AID720706 (Broad Institute, 2013) one finds GFP signal change (wild-type ribosome), OD600 change and RFP signal change data, which are given here for 38 compounds.

About 5,500 (1.6%) of roughly 350,000 compounds were called active.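 How the source made its calls: active means significant combined selectivity score with lowered wild-type GFP, culture density cut under 30%, mutant RFP and density less affected; inactive means any of these conditions unmet.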 The list comes from a sample in which actives are over-represented; it also holds similar structures and randomly drawn compounds.

This test in a line: reduced GFP signal of wild-type E. coli, primary screen, bacterial rRNA inhibitor project, GFP/RFP fluorescence, OD600, single point (AID 720706). The conditions noted are these: E. coli WT GFP vs humanized-ribosome RFP mutants, 24 h; GFP signal change (wild-type ribosome): stronger effect = lower value, DMSO median 0, no signal -100; OD600 change: measured here: OD600 growth, DMSO median 0, no signal -100; RFP signal change: measured here: RFP humanized mutant strains, DMSO median 0, no signal -100, concentration not given here.
Regarding `COCCNC(=O)C[C@@H]1C[C@@H]2c3cc(NS(=O)(=O)c4ccccc4)ccc3O[C@@H]2[C@H](CO)O1`, the GFP signal change (wild-type ribosome) is 1.27% (inactive), the OD600 change was 4% and the RFP signal change is -0.545%.
On the same counts, the results for `CCc1nc(N2CCN(C(C)=O)CC2)c2c3c(sc2n1)CCCC3` are -24.3% (inactive), -27.4% and -2.91%.
As for `C[C@@H]1CN([C@H](C)CO)C(=O)c2cc(NC(=O)NC3CCCCC3)ccc2O[C@H]1CN(C)C(=O)Nc1ccccc1`, the GFP signal change (wild-type ribosome) was 5.36% (inactive), the OD600 change turned out to be 10.1% and the RFP signal change was 2.7%.
On the same counts, the results for `CCOC(=O)C1(CCOc2ccccc2)CCN(Cc2cc(OC)cc(OC)c2)CC1` are -33.8% (active), -25.8% and -6.01%.
In the same order, the values of `CC(C)NC(=O)N(C)C[C@H]1Oc2ccc(N)cc2C(=O)N(C)C[C@@H]1C` are 0.734% (inactive), 6.88% and -0.42%.
On to `CC(C(=O)NC1CCS(=O)(=O)C1)N1C(=O)/C(=C/c2ccc(Cl)cc2)SC1=S` (centres undefined), for which the GFP signal change (wild-type ribosome) was -21.1% (active), the OD600 change is -15.7% and the RFP signal change was 1.14%.
On the same counts, the results for `Cc1ccccc1S(=O)(=O)NC(=O)C1(C)CCN1C(=O)C1(c2ccccc2)CCCC1` (centres undefined) are -6.4% (inactive), 0.03% and -0.676%.
On the same counts, the results for `COCCNc1nc(Nc2ccccc2Cl)c2sc(-c3ccccc3)cc2n1` are -0.73% (inactive), 28.1% and -2.05%.
On the same counts, the results for `C/C=C/c1ccc([C@H]2[C@@H](CO)N(C(=O)Cc3ccncc3)[C@@H]2CNC(C)=O)cc1` are 1.54% (inactive), 6.92% and -0.347%.
For `COc1ccccc1NS(=O)(=O)c1ccc(C(=O)N2CCN(c3ccccc3O)CC2)cc1`, the GFP signal change (wild-type ribosome) is -1.32% (inactive), the OD600 change was -2.56% and the RFP signal change was -0.007%.
In the same order, the values of `S=c1nc2ccccc2c2nc(-c3cccnc3)[nH]n12` are -0.36% (inactive), -3.58% and -4.9%.
In the same order, the values of `Cc1ccc(-c2csc(NC(=O)C3=COCCO3)n2)cc1C` are -32% (inactive), -55.4% and 17.9%.
In the same order, the values of `COCC(=O)N(C)C[C@H]1[C@@H](c2ccccc2)[C@H](CO)N1C(=O)Cc1ccncc1` are 4.17% (inactive), 8.74% and 0.341%.
For `COc1cccc(NC(=O)COc2cccnc2[N+](=O)[O-])c1`, the GFP signal change (wild-type ribosome) was 2.25% (inactive), the OD600 change is 2.69% and the RFP signal change is -3.22%.
On to `CO[C@@H]1CN(C)C(=O)c2ccc(NC(C)=O)cc2OC[C@@H](C)N(CC2CC2)C[C@H]1C`, for which the GFP signal change (wild-type ribosome) is 2.26% (inactive), the OD600 change worked out at -1.92% and the RFP signal change was 1.24%.
In the same order, the values of `CC(=O)N1CCC(N(C(=O)Nc2ccc(Cl)cc2)C(C)C)CC1` are -25.5% (active), -18% and -0.55%.
In the same order, the values of `CCCC(=O)Nc1ccc2c(c1)C(=O)N(C)[C@@H]1CC[C@H](CC(=O)NCCOC)O[C@H]1CO2` are 3.48% (inactive), 0.14% and 0.31%.
In the same order, the values of `Cn1cnc(S(=O)(=O)N2C[C@@H](O)COC[C@H]3O[C@H](CC(=O)N4CCN(c5ccccc5)CC4)CC[C@@H]32)c1` are 9.71% (inactive), 22% and -0.0733%.
For the compound `CCc1cccc(C)c1N1C(=O)CN(Cc2ccccc2)C1=S`, the GFP signal change (wild-type ribosome) is 1.91% (inactive), the OD600 change is -44.9% and the RFP signal change was determined as -8.39%.
In the case of `O=C(CCNC(=O)c1ccc(Br)cc1)Nc1cccc(S(=O)(=O)N2CCCCC2)c1`, the GFP signal change (wild-type ribosome) is -12.3% (inactive), the OD600 change was -43.3% and the RFP signal change turned out to be 1.03%.
In the same order, the values of `Cc1c(C(=O)NCCN2CCOCC2)sc2nc(-c3ccc(F)cc3)cn12` are -16.9% (active), -2.55% and 3.25%.
In the same order, the values of `COc1ccc(C)cc1N(CC(=O)NC(C)c1ccccc1)S(C)(=O)=O` (centres undefined) are 7.63% (inactive), 6.56% and 4.34%.
On the same counts, the results for `C[C@H]1CCCCO[C@@H](CN(C)C(=O)Nc2cccc3ccccc23)[C@@H](C)CN([C@@H](C)CO)C(=O)c2cc(NS(=O)(=O)c3cn(C)cn3)ccc2O1` are 0.08% (inactive), -14.1% and 8.18%.
Turning to `CO[C@H]1CN(C)C(=O)c2cc(NC(=O)c3cnccn3)ccc2OC[C@H](C)N(C(=O)C2CC2)C[C@H]1C`, the GFP signal change (wild-type ribosome) is 1% (inactive), the OD600 change is -0.758% and the RFP signal change was -0.83%.
On the same counts, the results for `COC(=O)c1ccc(/C=C2/C(=O)Oc3ccccc32)cc1` are 5.01% (inactive), 8.63% and -1.53%.
In the same order, the values of `CC[C@]1(C(=O)OC)[C@H]2C(=O)N(Cc3ccccc3)C(=O)[C@H]2[C@H]2CN=C(SCc3ccccc3)N21` are -30.1% (inactive), -42.8% and -8.47%.
On the same counts, the results for `O=C(C[C@H]1CC[C@@H]2[C@H](COC[C@H](O)CN2Cc2ccc(Oc3ccccc3)cc2)O1)N1CCN(c2ccccc2)CC1` are -14.8% (inactive), -41.1% and 19.9%.
With `COCC#Cc1ccc([C@@H]2[C@@H](CO)N3C(=O)CN(C(=O)Nc4cc(F)ccc4F)C[C@@H]23)cc1`, the GFP signal change (wild-type ribosome) was -10.5% (inactive), the OD600 change is -5.07% and the RFP signal change came to 3.1%.
In the case of `COc1ccc2oc(=O)cc(CN3CCOCC3)c2c1`, the GFP signal change (wild-type ribosome) is 18.2% (inactive), the OD600 change is 14.8% and the RFP signal change is 0.523%.
In the same order, the values of `O=C(Nc1ccc(Cl)c(Cl)c1)c1ccccc1NC(=O)C1CC=CCC1C(=O)O` (centres undefined) are -35.4% (inactive), -49.6% and -4.13%.
On the same counts, the results for `COc1ccc2c3c(n(C)c2c1)[C@@H](CO)N(S(C)(=O)=O)CC31CCN(C(=O)C2CCC2)CC1` are -4.54% (inactive), -7.74% and -2.66%.
On the same counts, the results for `O=C(CC1CC1)N1CC(=O)N2[C@H](CO)[C@H](c3ccc(C#Cc4ccc(F)cc4)cc3)[C@@H]2C1` are -21.5% (inactive), -61.2% and 15.4%.
In the case of `CC(C)c1ccc(NS(=O)(=O)c2cn(C)c(=O)n(C)c2=O)cc1`, the GFP signal change (wild-type ribosome) was 4.95% (inactive), the OD600 change worked out at 14.4% and the RFP signal change was -3.23%.
In the same order, the values of `COc1ccc(S(=O)(=O)Nc2ccc3c(c2)CC(=O)N([C@H](C)CO)C[C@H](C)[C@@H](CN(C)C)O3)cc1` are 2.15% (inactive), 13.2% and -1.01%.
In the same order, the values of `CCOc1ccc(C(C)=O)cc1COC(=O)c1cnc(Cl)c(Cl)c1` are 4.75% (inactive), 3.34% and -2.34%.
In the same order, the values of `Cc1ccc(O)c(NC(=S)NC(=O)COc2ccc(Br)cc2)c1` are -23.6% (active), -13.5% and 6.14%.
Regarding `COc1cccc(-c2cn(CC[C@H]3CC[C@H](NC(=O)CN(C)C)[C@H](CO)O3)nn2)c1`, the GFP signal change (wild-type ribosome) is -0.8% (inactive), the OD600 change was -2.58% and the RFP signal change was -0.651%.
Take `COCC(=O)N1CC2(C1)CN(C(=O)COC)[C@@H](CO)c1c2c2ccc(OC)cc2n1C`: the GFP signal change (wild-type ribosome) was 4.63% (inactive), the OD600 change was 7.89% and the RFP signal change was 0.659%.
